# Compound activity (PubChem BioAssay)
# Only some compounds are listed: those with a hit (about 3% of all), similar ones and a draw of the others.
# ClpP mod – qHTS Assay for Activators of ClpP | Potency, µM (top dose mostly 57.5 µM), for inactives: at the top dose activity change, negative = active | 340,000 tested, 1.9% active | purified B. subtilis ClpP, FRET peptide cleavage, 20 min; active = well fitted falling curve with a large enough effect; inconclusive = small, poorly fitted or top-dose-only effect; inactive = no such curve, though single readings can be large or run the other way; also: potency is read from the fitted curve at half-maximal effect; the source files actives as falling curves though it sought activators and does not explain the sign; nearly all actives have a fitted effect of over 65% in size
# Target sequence (P80244 whole entry, looked up): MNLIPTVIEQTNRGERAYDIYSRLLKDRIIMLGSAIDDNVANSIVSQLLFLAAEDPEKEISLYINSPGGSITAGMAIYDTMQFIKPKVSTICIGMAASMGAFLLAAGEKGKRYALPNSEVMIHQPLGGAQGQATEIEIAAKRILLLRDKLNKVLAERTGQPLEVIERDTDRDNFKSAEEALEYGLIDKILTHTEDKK
#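 FRET quenching reversal measured ClpP activation: 10 microg/mL B. subtilis ClpP at pH 8 with the FRET-FV decapeptide, read at 430 nm after 320 nm excitation. The 20-min minus 0-min signal was scaled between DMSO/no-enzyme wells and ADEP (5.8 microM final).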
# KCNH2 3.1 block – qHTS for Inhibitors of KCHN2 3.1: Mutant qHTS | Potassium voltage-gated channel subfamily H member 2, brain isoform KCNH2 3.1 (human) | U2OS KCNH2 3.1, thallium flux FluxOr; hits give low values | activity change, % (tested at about 1.8 µM) | 340,000 tested, 0.95% active | AID 720553, 2013;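 active = maximum activity change below -70%; inconclusive = maximum activity change from -70% to -50%; inactive = maximum activity change above -50%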;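 also: thallium influx rate constant from kinetic fluorescence after stimulation buffer; % is scaled to controls: 0 for no effect and ±100 for the full control effect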
#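 U2OS cells transduced with KCNH2 3.1 mutant virus (1.77 x 10^8 /mL, 4 h), plated overnight at 37 C, loaded 45 min with FluxOr dye plus Red40 quencher. Thallium flux rate constant from kinetic reads after stimulation buffer, normalised to controls.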
# ALOX12 inh – Primary qHTS assay for inhibitors of human arachidonate 12S-lipoxygenase (ALOX12): Round 2; Potency, µM (series often up to 108 µM), inactives show top-dose activity change, negative = inhibition, usual class: inhibitors; AID 1671190, 2021; 580,000 tested, 1.1% active; purified 12hLO, xylenol orange hydroperoxide absorbance; active = well fitted inhibition curve with a large enough effect; inconclusive = small, poorly fitted or top-dose-only effect, or another doubt; inactive = no such curve, though single readings can be large or run the other way; also: potency is read from the fitted curve at half-maximal effect; % is scaled to controls: 0 for no effect and ±100 for the full control effect
#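 Hydroperoxide product was detected by ferrous iron/xylenol orange as the 573 to 405 nm absorbance ratio. Arachidonic acid at 40 uM (final) was turned over for 30 min at room temperature by 150 nM human 12hLO, pH 7.0 Hepes buffer, after 15 min compound preincubation.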
# LDHA block – qHTS assay for inhibitors of human lactate dehydrogenase | L-lactate dehydrogenase A chain (Homo sapiens), P00338 | purified LDHA, NADH/diaphorase-resazurin fluorescence; hits give low values | activity change, % (values are at about 110 or 230 µM) | 480,000 tested, 0.15% active; in the data active = activity change below about -30%; inconclusive = mostly about -25% to -30%;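 also: plate controls were DMSO wells for no effect and wells without enzyme for full effect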
#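 Resorufin fluorescence (ex540/em590), read at 0 and 20 min after diaphorase/resazurin addition, reports the NADH left after a 5 min room-temperature reaction of 2 nM human LDH5 with 0.06 mM NADH and 0.2 mM pyruvate.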
# Chronic BCR inh – qHTS Assay to Find Inhibitors of Chronic Active B-Cell Receptor Signaling. ABC-DLBCL IkBa-CBG/CBR reporter, luminescence ratio, 4 h. Potency, µM (highest dose often 46.1 µM), for the others: top-dose activity change, negative = inhibition, most hits filed as inhibitors. 340,000 tested, 0.05% active. AID 493014, 2011; active = well fitted inhibition curve with a large enough effect in the signal ratio, with a control signal flat, not every such curve was filed as active; inconclusive = small, poorly fitted or top-dose-only effect, or effect the other way, or a change in a side signal; the % refers to the signal ratio;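 also: potency is read from the fitted curve at half-maximal effect; plate controls were basal doxycycline-induced cells for no effect and cells given 10 µM MG132 for full effect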
#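 TMD8 ABC-DLBCL cells carrying doxycycline-inducible green luciferase fused to IkappaBalpha plus unfused red luciferase were exposed to compounds (up to 46 uM) for 4 hrs at 37C. Activity came from the overlap-corrected green/red luminescence ratio.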
# hERG WT inh – qHTS for Inhibitors of KCHN2 3.1: Wildtype qHTS | U2OS, BacMam KCNH2, thallium flux FluxOr; hits give low values | 340,000 tested, 0.37% active | Voltage-gated inwardly rectifying potassium channel KCNH2 (Homo sapiens), Q12809 | activity change, % at 1.84 µM;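 active = maximum activity change below -70%; inconclusive = maximum activity change between -70% and -50%; inactive = maximum activity change above -50%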; also: % is scaled to controls: 0 for no effect and ±100 for the full control effect
#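 U2OS cells were transduced with wild-type KCNH2 virus (2.03 x 10^8 / mL) for 4 h at room temperature, then cultured overnight at 37 C. Thallium flux was read with FluxOr dye. Rate constants were normalized to DMSO controls.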
# Starred values were filed as active, the others as inactive; ? = inconclusive; · = not tested or not shown; [ ] = dose if it differs, or a comment.
SMILES,ClpP mod,KCNH2 3.1 block,ALOX12 inh,LDHA block,Chronic BCR inh,hERG WT inh
CCOc1ccc(S(=O)(=O)Nc2ccccc2C(=O)NCc2ccco2)cc1,25µM*,-7,-15%,-6,1%,-5
CC(NC(=O)/C(C#N)=C\c1ccc(C(C)(C)C)cc1)c1ccccc1 (centres undefined),·,·,16%,2,·,·
Clc1ccc(OCCn2ccnc2)c(Br)c1,-1%,-18,3.2µM*,-16,27%,14
Cc1ccc2c(CN(C)CCOc3ccc(Cl)cc3)cc(=O)oc2c1,·,·,35µM*,9,·,·
C/C(=N\O)c1ccc2c(c1)OCCO2,-11%,22,-2%,-1,4%,-9
CC(C)N1C[C@H](O)C[C@H]1c1nnc2n1CCN(C(=O)c1ccccc1F)C2,·,·,51%,·,·,·
O=C(CSc1cccc2cccnc12)OCC(=O)c1ccccc1,25µM*,2,-6%,10,?,-10
CCC1(CC)NC(=O)N(CC(=O)OCc2nc3cc(C(=O)OC)ccc3c(=O)[nH]2)C1=O,28µM*,-13,195%,-4,-3%,1
COc1ccc(NC(C)=O)cc1S(=O)(=O)N1CCN(C/C=C/c2ccccc2)CC1,-3%,-73*,1%,0,?,12
COc1cccc(C(=O)/C(C#N)=C\c2ccccc2C(F)(F)F)c1,·,·,40µM*,3,·,·
CCOC(=O)C1=C(COC(=O)c2ccc3ccccc3c2O)NC(=O)NC1C (centres undefined),5%,17,40µM*,-3,?,-23
Cn1ccc2cc(NCc3nnc(C(=O)N4CCC[C@@H]4CN4CCCC4)n3-c3ccccc3)ccc21,·,·,33%,·,·,·
COc1ccc(NC(=O)CN(C)C(=O)c2cccc(NS(=O)(=O)c3ccc(Br)cc3)c2)cc1,0%,-127*,?,0,1%,-8
O=C(Nc1ccc2ncnc(N3CCCC3)c2c1)c1ccc(Cl)s1,·,·,53%,·,·,·
COc1cc(CNc2ccccc2SC)cc(OC)c1OC,-18%,-2,45µM*,18,?,2
O=C(NCc1nnc2c(C(F)(F)F)cc(Cl)cn12)c1ccc2c(c1)OCO2,1%,11,0%,3,?,-160*
O=C(CN1CCN(C(=O)N2CCOCC2)CC1)Nc1ccc(Br)cc1,0%,-70*,21%,-2,·,-118*
Cc1ccc(-n2nc(CO)c(C(=O)NCC(c3ccccc3)c3ccccc3)n2)cc1,-11%,·,?,-14,·,·
CCCCCn1nc(C(=O)OCC(=O)NCC(F)(F)F)c2ccccc2c1=O,·,·,?,3,·,·
CN(Cc1ccco1)C(=O)c1cn[nH]c1-c1ccc(Cl)cc1,·,·,-15%,13,·,·
O=C(NCc1cccnc1)c1ccc2c(c1)C(=O)N(Cc1ccccc1)C2=O,-3%,-2,214%,-6,?,-5
CCCCCC(=O)NC(=S)Nc1ccc(N2CCCCC2)c(Cl)c1,-4%,-5,0%,-3,?,6
O=C(O)CCc1ccc(-c2ccc(F)cc2)n1CC1CCCO1 (centres undefined),22µM*,8,0%,-6,6%,4
CCc1ccc(NC(=O)C2CCN(C(=O)[C@@H]3Cc4ccccc4CN3)CC2)cc1,2%,-40,-7%,3,?,-18
CCOc1cc2c(cc1CNC(=O)c1ccc(Cl)c(S(N)(=O)=O)c1)OC(C)C2 (centres undefined),·,·,17%,-5,·,·
SMILES,ClpP mod,KCNH2 3.1 block,ALOX12 inh,LDHA block,Chronic BCR inh,hERG WT inh
COc1ccc(C2C(C#N)=C(SCC(=O)Nc3ccc(C)cc3)NC3=C2C(=O)CC(C)(C)C3)cc1 (centres undefined),22µM*,0,31%,-5,1%,-3
Cc1ccc(/C=[N+](\[O-])c2ccc(N(C)C)cc2)c2nsnc12,·,4,?,40,10µM*,-2
CCc1ccc(CN2CCC(n3nccc3NC(=O)C3CCCC3)CC2)cc1,28µM*,-75*,0%,-3,0%,-30
CCOC(=O)Nc1nnc(-c2ccc(OC)cc2)s1,13µM*,-19,25%,-6,?,-15
COc1ccc2c3c([nH]c2c1)[C@@H](CO)N(Cc1ccccc1Cl)CC31CN(C(=O)C2CC2)C1,·,·,16µM*,·,·,·
O=C(O)c1c(Cl)c(Cl)c(Cl)c(Cl)c1C(=O)N1CCOCC1,-1%,-14,11µM*,-7,-2%,-7
Cc1ccc(NC(=O)CCC(=O)c2ccc(F)cc2)cc1Cl,25µM*,?,43%,-3,13%,0
Cc1ccc(NC2CCCN(C(=O)c3ccc4nccnc4c3)C2)cc1C (centres undefined),16µM*,·,8%,-1,-2%,6
Cc1ccccc1NC(=S)N(Cc1ccccc1)Cc1cccnc1,·,-14,15%,-2,-2%,6
Cc1c(C(=O)N(CCc2cccs2)Cc2cccs2)[nH]c2c1C(=O)CC(C)(C)C2,·,·,?,-7,·,·
O=[N+]([O-])c1ccc(NC(=S)NCCc2ccccc2)cc1,·,4,45µM*,-1,?,7
Cc1cc(N2CCN(C(C(=O)O)c3c[nH]c4cc(Cl)ccc34)CC2)nc2ccccc12 (centres undefined),·,·,18µM*,0,·,·
O=C(CCNC(=O)C1CCN(S(=O)(=O)c2ccc(F)cc2)CC1)NCc1ccc(F)cc1,-1%,-9,10%,0,0%,-3
COc1ccc2cc(-c3cccnc3)ncc2c1,4%,·,?,0,?,·
COCCN1CC(CO)C2(CCN(Cc3cccs3)CC2)C1 (centres undefined),·,·,57%,·,·,·
COc1ccc2cc3c(N)nn(C(=O)c4ccccc4[N+](=O)[O-])c3nc2c1,28µM*,2,-2%,-1,?,-2
O=C(NC(=S)NNC(=O)c1cccs1)c1ccccc1,2%,4,?,-3,?,-21
Cc1c(C=O)c(C)n(C)c1C,·,·,-18%,9,·,·
Cc1ccc(CN2CC(Oc3cccc(C(=O)N4CCOCC4)c3)C2)s1,·,·,0%,·,·,·
Cc1ccc(C(=O)C(CC(=O)c2ccc(C)c(C)c2)S(=O)(=O)c2ccc(C)cc2)cc1 (centres undefined),·,·,12%,-5,·,·
COc1ccc(/C=N/c2c(-c3ccco3)nc3ccccn23)cc1OC,28µM*,-9,?,37,-1%,-7
